Test results taken from PubChem BioAssay (NCATS).
“And” between values parts separate entries of the source, which are not always exact repeats. Equal entries are not always repeated. Results filed as inconclusive are left out. Entries that show only a call come without a potency. The source made the active and inactive calls. Calls follow the shape of the dose curve; as a rule, active = well fitted curve in the direction sought with a large enough effect; inconclusive = small, poorly fitted or top-dose-only effect, or another doubt; inactive = no such curve, though single readings can be large; an effect the other way counts as inactive or inconclusive.

How the values were obtained:
[1] = qHTS of pediatric cancer cell lines to identify multiple opportunities for drug repurposing: Primary screen for NB1643 cells (AID 1347099); conditions: NB1643 neuroblastoma viability, CellTiter-Glo luminescence, 48 h; series mostly up to 46 µM; also: nearly all actives have a fitted effect of over 50% in size; also: potency is read from the fitted curve at half-maximal effect
Summary of the method: (§1)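 Phenotypic viability qHTS, 48 h compound exposure, CellTiter-Glo luminescence read-out; multi-concentration dosing so that potency and efficacy derive directly from the primary screen's curves.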

[2] = qHTS of pediatric cancer cell lines to identify multiple opportunities for drug repurposing: Primary screen for LAN-5 cells (AID 1347100); conditions: LAN-5 neuroblastoma viability, CellTiter-Glo luminescence, 48 h; series mostly up to 46 µM; also: potency is read from the fitted curve at half-maximal effect
Summary of the method: (§2)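 Cells (500-1,000/well) in growth media were settled 5 h at 37 degrees C, then given compounds for 48 h. Viability was read as CellTiter-Glo luminescence. Primary runs used MIPE at 11 points (0.78 nM-46 µM) and NPC at 8 points (0.59 nM-46 µM); follow-ups used 11 points.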

[3] = qHTS of pediatric cancer cell lines to identify multiple opportunities for drug repurposing: Primary screen for BT-12 cells (AID 1347101); conditions: BT-12 viability, CellTiter-Glo luminescence, 48 h; series mostly up to 57.3 µM; also: nearly all actives have a fitted effect of over 25% in size; also: potency is read from the fitted curve at half-maximal effect
Summary of the method: (§3)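 Cells (500-1,000/well) rested 5 h, then received compounds for 48 h; metabolically active cells were measured by CellTiter-Glo luminescence. Final concentrations spanned up to 46 µM (MIPE, 11-point) or 0.59 nM-46 µM (NPC, 8-point) in primary screens, 11-point in follow-ups.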

[4] = qHTS of pediatric cancer cell lines to identify multiple opportunities for drug repurposing: Primary screen for OHS-50 cells (AID 1347103); conditions: OHS-50 osteosarcoma viability, CellTiter-Glo luminescence, 48 h; series mostly up to 57.3 µM; also: nearly all actives have a fitted effect of over 40% in size; also: potency is read from the fitted curve at half-maximal effect
Summary of the method: as §3

[5] = qHTS of pediatric cancer cell lines to identify multiple opportunities for drug repurposing: Primary screen for RD cells (AID 1347104); conditions: RD rhabdomyosarcoma viability, CellTiter-Glo luminescence, 48 h; series mostly up to 46 µM; also: nearly all actives have a fitted effect of over 55% in size; also: potency is read from the fitted curve at half-maximal effect
Summary of the method: as §1

[6] = qHTS of pediatric cancer cell lines to identify multiple opportunities for drug repurposing: Primary screen for MG 63 (6-TG R) cells (AID 1347105); conditions: MG 63 (6-TG R) viability, CellTiter-Glo, 48 h; series mostly up to 46 µM; also: nearly all actives have a fitted effect of over 50% in size; also: potency is read from the fitted curve at half-maximal effect
Summary of the method: as §1

[7] = qHTS of pediatric cancer cell lines to identify multiple opportunities for drug repurposing: Primary screen for U-2 OS cells (AID 1347096); conditions: U-2 OS viability, CellTiter-Glo luminescence, 48 h; series mostly up to 46 µM; also: nearly all actives have a fitted effect of over 50% in size
Summary of the method: as §2

[8] = qHTS of pediatric cancer cell lines to identify multiple opportunities for drug repurposing: Primary screen for Rh18 cells (AID 1347102); conditions: Rh18 rhabdomyosarcoma viability, CellTiter-Glo luminescence, 48 h; series mostly up to 46 µM; also: nearly all actives have a fitted effect of over 65% in size; also: potency is read from the fitted curve at half-maximal effect
Summary of the method: as §2

[9] = qHTS of pediatric cancer cell lines to identify multiple opportunities for drug repurposing: Primary screen for SK-N-SH cells (AID 1347098); conditions: SK-N-SH viability, CellTiter-Glo luminescence, 48 h; series mostly up to 57 µM; also: potency is read from the fitted curve at half-maximal effect; nearly all actives have a fitted effect of over 65% in size
Summary of the method: as §3

[10] = qHTS of pediatric cancer cell lines to identify multiple opportunities for drug repurposing: Primary screen for Saos-2 cells (AID 1347097); conditions: Saos-2 viability, CellTiter-Glo ATP luminescence, 48 h; series mostly up to 46 µM; also: potency is read from the fitted curve at half-maximal effect; nearly all actives have a fitted effect of over 40% in size
Summary of the method: as §1

| SMILES | Potency [1] | Potency [2] | Potency [3] | Potency [4] | Potency [5] | Potency [6] | Potency [7] | Potency [8] | Potency [9] | Potency [10] |
| --- | --- | --- | --- | --- | --- | --- | --- | --- | --- | --- |
| COc1cc2nc(N3CCCN(C)CC3)nc(NC3CCN(Cc4ccccc4)CC3)c2cc1OC | 9.35 µM (active) | 8.33 µM (active) | 10.9 µM (active) | 8.63 µM (active) | 8.33 µM (active) | 9.35 µM (active) | – | – | – | – |
| CCOC(=O)c1ccc(C#Cc2ccc3c(c2)C(C)(C)CCS3)nc1 | – | – | inactive | 777 nM (active) and 54.4 nM (active) | inactive | inactive | inactive | inactive | – | – |
| CN(C)c1ccc(C(=C2C=CC(=[N+](C)C)C=C2)c2ccc(N(C)C)cc2)cc1 | – | 1.68 µM (active) and 526 nM (active) | 1.38 µM (active) and 611 nM (active) | 978 nM (active) and 217 nM (active) | 1.88 µM (active) and 662 nM (active) | 2.66 µM (active) and 1.48 µM (active) | – | 750 nM (active) and 332 nM (active) | 1.09 µM (active) and 2.41 µM (active) | – |
| CCCc1nc(C)c2c(=O)[nH]c(-c3cc(S(=O)(=O)N4CCN(CC)CC4)ccc3OCC)nn12 | – | – | 12.2 µM (active) | – | – | – | – | – | – | – |
| Cc1c(-c2ccc(O)cc2)n(Cc2ccc(OCCN3CCCCCC3)cc2)c2ccc(O)cc12 | inactive | – | – | – | inactive | – | inactive | inactive | – | – |
| CCOC(=O)c1ccc(OC(=O)CCCCCN=C(N)N)cc1 | inactive | inactive | inactive | inactive | inactive | inactive | inactive | inactive | – | – |
| CC(=O)[C@H]1CC[C@H]2[C@@H]3CCC4=CC(=O)CC[C@]4(C)[C@H]3CC[C@]12C | 2.96 µM (active) | – | 24.3 µM (active) | 19.3 µM (active) | – | 11.8 µM (active) | inactive | – | – | – |
| CCCCc1oc2ccc(NS(C)(=O)=O)cc2c1C(=O)c1ccc(OCCCN(CCCC)CCCC)cc1 | 18.7 µM (active) | 11.8 µM (active) and 18.8 µM (active) | 19.3 µM (active) and 12.3 µM (active) | 10.9 µM (active) and 15.5 µM (active) | 18.7 µM (active) and 23.7 µM (active) | 21.1 µM (active) | – | – | 27.1 µM (active) and 17.2 µM (active) | 18.7 µM (active) and 23.7 µM (active) |
| Cc1cc(NS(=O)(=O)c2ccc(N)cc2)no1 | – | inactive | inactive | inactive | inactive | inactive | inactive | inactive | – | – |
| CC(C)OC(=O)OCOP(=O)(CO[C@H](C)Cn1cnc2c(N)ncnc21)OCOC(=O)OC(C)C | inactive | inactive | – | – | inactive | inactive | inactive | – | – | – |
| CCN[C@H]1C[C@H](C)S(=O)(=O)c2sc(S(N)(=O)=O)cc21 | inactive | inactive | inactive | inactive | inactive | inactive | inactive | – | – | – |
| CN(C)CCc1c[nH]c2ccc(C[C@H]3COC(=O)N3)cc12 | – | inactive | inactive | inactive | inactive | inactive | inactive | inactive | – | – |
| COc1ccc(C(=O)CC(=O)c2ccc(C(C)(C)C)cc2)cc1 | – | – | – | inactive | – | inactive | – | – | – | – |
| NC(=O)c1cccc(N)c1 | inactive | inactive | inactive | inactive | inactive | inactive | inactive | inactive | – | – |
| CC[C@H](NC(C)C)[C@H](O)c1ccc(O)c2[nH]c(=O)ccc12 | – | inactive | inactive | inactive | inactive | inactive | inactive | – | – | – |
| CCC(=O)O[C@]1(C(=O)SCF)[C@H](C)C[C@H]2[C@@H]3C[C@H](F)C4=CC(=O)C=C[C@]4(C)[C@@]3(F)[C@@H](O)C[C@@]21C | – | inactive | inactive | – | inactive | inactive | inactive | – | – | – |
| CC(C(=O)O)c1ccc2c(c1)CC(=O)c1ccccc1S2 (centres undefined) | – | inactive | – | – | – | inactive | inactive | – | – | – |
| COC(=O)Nc1nc2ccc(S(=O)c3ccccc3)cc2[nH]1 (centres undefined) | – | 944 nM (active) and 11.8 µM (active) | 2.46 µM (active) | 1.1 µM (active) and 24.3 µM (active) | – | 668 nM (active) and 14.8 µM (active) | – | – | – | 8.33 µM (active) |
| COc1cc2ncnc(Nc3cccc(Cl)c3)c2cc1OC | 0.372 µM (active) | – | – | 24.3 µM (active) | – | – | – | – | 8.57 µM (active) | – |
| COc1cnc(NS(=O)(=O)c2ccc(N)cc2)nc1 | – | – | inactive | inactive | – | inactive | inactive | – | – | – |
| Oc1c(Cl)cc(Cl)c2cccnc12 | 2.66 µM (active) and 6.62 µM (active) | 5.96 µM (active) and 18.7 µM (active) | 27.6 µM (active) and 30.6 µM (active) | 12.3 µM (active) and 27.3 µM (active) | 5.31 µM (active) and 26.4 µM (active) | 6.68 µM (active) and 11.8 µM (active) | – | – | – | – |
| CCn1cc(C(=O)O)c(=O)c2cc(F)c(N3CCNCC3)nc21 | inactive | inactive | inactive | inactive | inactive | inactive | inactive | inactive | – | – |
| Cc1ccc(S(=O)(=O)N[C@@H](Cc2ccccc2)C(=O)CCl)cc1 | 20.9 µM (active) | 16.6 µM (active) | – | 19.3 µM (active) | 26.4 µM (active) | 29.6 µM (active) | – | – | 21.5 µM (active) | 9.35 µM (active) |
| N=C(N)c1ccc(OCCCCCOc2ccc(C(=N)N)cc2)cc1 | 20.9 µM (active) | – | 2.46 µM (active) and 4.85 µM (active) | – | 18.7 µM (active) | inactive | inactive | – | – | – |
| O=C(O)c1ccc(-n2nc(-c3ccccc3O)nc2-c2ccccc2O)cc1 | – | inactive | – | 21.7 µM (active) | – | inactive | – | – | – | – |
| Nc1nc(F)nc2c1ncn2[C@@H]1O[C@H](CO)[C@@H](O)[C@@H]1O | – | 11.9 µM (active) and 469 nM (active) | 1.53 µM (active) | 55 nM (active) and 485 nM (active) | 0.833 µM (active) | 42.2 nM (active) and 590 nM (active) | – | – | – | 150 nM (active) and 935 nM (active) |
| COC(=O)Nc1nc2ccc(C(=O)c3ccccc3)cc2[nH]1 | – | 0.469 µM (active) | 347 nM (active) and 2.43 µM (active) | 138 nM (active) and 1.53 µM (active) | 1.66 µM (active) | 84.1 nM (active) and 935 nM (active) | – | – | 8.57 µM (active) | 66.8 nM (active) and 662 nM (active) |
